Measured values: the supplement of paper PMC12632987

T1: USP38, Q8NB14
T1 chain: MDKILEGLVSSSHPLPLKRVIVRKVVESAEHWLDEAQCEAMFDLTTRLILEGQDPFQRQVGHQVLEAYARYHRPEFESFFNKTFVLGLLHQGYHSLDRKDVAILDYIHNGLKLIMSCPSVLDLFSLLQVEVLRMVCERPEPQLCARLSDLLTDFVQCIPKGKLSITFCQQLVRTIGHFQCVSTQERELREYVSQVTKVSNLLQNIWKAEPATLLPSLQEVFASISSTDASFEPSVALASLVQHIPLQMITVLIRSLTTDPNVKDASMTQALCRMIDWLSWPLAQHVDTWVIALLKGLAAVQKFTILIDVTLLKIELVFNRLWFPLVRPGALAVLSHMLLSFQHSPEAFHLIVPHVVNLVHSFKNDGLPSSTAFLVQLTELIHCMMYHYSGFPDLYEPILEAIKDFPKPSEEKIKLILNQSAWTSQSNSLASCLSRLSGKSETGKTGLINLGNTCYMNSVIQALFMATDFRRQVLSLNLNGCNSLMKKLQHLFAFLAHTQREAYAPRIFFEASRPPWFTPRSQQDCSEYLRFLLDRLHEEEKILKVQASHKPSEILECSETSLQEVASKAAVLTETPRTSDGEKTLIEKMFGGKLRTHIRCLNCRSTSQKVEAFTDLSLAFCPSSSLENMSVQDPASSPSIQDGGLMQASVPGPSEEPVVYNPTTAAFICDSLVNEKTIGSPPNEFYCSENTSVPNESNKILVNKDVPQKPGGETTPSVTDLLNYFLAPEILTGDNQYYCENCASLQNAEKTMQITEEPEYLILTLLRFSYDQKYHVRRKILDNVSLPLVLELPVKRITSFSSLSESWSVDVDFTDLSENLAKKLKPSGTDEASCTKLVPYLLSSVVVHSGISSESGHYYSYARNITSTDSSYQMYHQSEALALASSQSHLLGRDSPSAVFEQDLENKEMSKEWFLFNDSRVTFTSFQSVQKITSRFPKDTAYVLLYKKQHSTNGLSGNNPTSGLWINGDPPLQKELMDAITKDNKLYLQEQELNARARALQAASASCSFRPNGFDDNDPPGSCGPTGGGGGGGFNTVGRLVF

B1: usp_38_diff_out_16_37_207 (protein)
chain: GEEKLKEFKKFMEEAMKKAKKLAEEAKKLAKEGKDKKEIEKLQKELDKLLDEVNEKTTEVLEEVPEKADEILAEYDKAATTIAEAGATIRAELRKARAAE
B2: usp_38_diff_out_16_25_199 (protein)
chain: NVEALLKAHDELGKAAGYILEAREHLDSPEVKELLEKAIEHLEEALKIMKEELKIPQETAKKIQELIEKAKKLLEEGADPEEVIKALEEAIDAAADALAS
B3: usp_38_diff_out_16_37_204 (protein)
chain: GEELLKEYKEFVEKVIKEAKKLAEEAKKLAKAGADLAEIRAIQEKLNELLDELVERTTEVLEKVPEHAEEILEEYDKAATEIAKAGAEIRAELRKAKAAA
B4: usp_38_diff_out_16_25_188 (protein)
chain: NVEALLEAHHHLGLAAGYIVLAKEHKDSEKAREYLEKAIEHLEEALRILEEELNIDEETAEEIRKLIEKAKKLLKEGAPVEEIIKLLEEAIDLMAKALAE
B5: usp_38_diff_out_16_25_189 (protein)
chain: SVEALLKAHEELGEAAGYIVQARENKDKPEARELLKKAIESLEKALEILEKELKIDEKVAKEIREKIERARKLLEEGKPVEEVIKELEEALDLAIEALAK
B6: usp_38_diff_out_16_25_200 (protein)
chain: SVEALLEAHDHLGEAAGHILRAKESKDEEEKKKLLEEAIKHLEKALKIMKEKLKIPEEVAEEIEKKIERAKKLLEEGAPFEEVIKELEEAIDLAAKALAA
B7: usp_38_diff_out_17_125_212 (protein)
chain: MFEELKKKIEELLEEARRLVEEAERALAAGAPTAEVRRLLDQAADALGQLAVELRKLREESKDKAQAAKVIKEATKEANELIDRLTELETRVFLREAEAA
B8: usp_38_diff_out_16_37_203 (protein)
chain: SAAEVEALMARLREAVERARELIERARRAIEEGADEAEIERLLEEATRALEEAGRALAEILLLDPARYPEARALYDETAARFGEVVAEARDARRERRARA
B9: usp_38_diff_out_16_37_205 (protein)
chain: GEELLEEFRRFMEEAEREARRLAEEARELAEKGADIEEIERVLEELERLLDEVVERTTEVLEAVPEHADEILAEYDRAATTLAEAGKEIREKLREAKEKE
B10: usp_38_diff_out_17_125_217 (protein)
chain: SSEELKEEIEKALKEAEELLKKAKELLEAGAPFEEIMAALDKAADALGKLAVLLRKLREESEDPAQAAKFIKEATKRADELIDEYTKLATEAFQREADAA
B11: usp_38_diff_out_16_37_210 (protein)
chain: GEEVLKEFKEFMEKAIEEAKKLAEEAKKLAKEGADIEELKKLKEELEKLIDEAVEKTTEALEKVPEKIEEIFAEFDKFADEAAKAGKEIDKAIKEAKKKK
B12: usp_38_diff_out_16_25_190 (protein)
chain: NVEALLRAHDELGRAAGYIVLAREHADSPEVKELLREAIESLERALRIAEEELHIPEEVAEKVKKLIEEAKKLLEEGADPEEVIKKLEEALDLLAEALAE
B13: usp_38_diff_out_16_37_209 (protein)
chain: AEKVLEEFKKFMEEAIKRAEEIGRRARELEEEGADLEELERLLEELERLLDEAVKRLTEALEKVPEKIEELFAIYDEFADAAARAGAIIREAIRRARERA
B14: usp_38_diff_out_16_25_201 (protein)
chain: EVEALLEAHDHLGDAAGYVLRAKESEDEEERKRLLREALESLRRALDILRERLHIPEEEAERIEALIEEAERLLEEGAPFEEVIAVVEEAIDLAAEALAR
B15: usp_38_diff_out_16_25_197 (protein)
chain: SVEALLEAHDLIGRAAGYVLRARESEDPEEQRKLLREALEHLEEALKLLEEKLKIDPEKAKEIKKLIEEAKKLLEEGAPIEEVIAVVEKAIDLAVDALNE
B16: usp_38_diff_out_16_37_206 (protein)
chain: AEKLLAEFKAFVEEIIERARRLAEEARRLAEEGAPIEEIERVLRELEELLDELVERTTEVLEKVPEHADEILAEYDRAATEIAEAGAEIRKALRERKEKE
B17: usp_38_diff_out_16_25_195 (protein)
chain: SVEALLRAHDLIGRAAGLVLRARESEDPEEQRRLLEEAIRHLEEALELLKEELKIDEETAEKIEKLIEEARRLLEEGAPFEEVIKVLEEAIDLAVDALAK
B18: usp_38_diff_out_16_25_192 (protein)
chain: SVEALLRAHDLLGEAAGYILEAKEHKDSPKARELLEKAIKSLEEALRVMKEELKIDEEKAEEIEKLIKEAKKLLKEGAPVEEVIKVLEEAVDKAADALAE
B19: usp_38_diff_out_17_125_216 (protein)
chain: SDEELKEKAEELLKKAEELLKEAEKLLEEGAPAEEVEKKLDEAADALGQLAVTLRELREKSEDKAQAAKFIKELTKKANELIDRYTELATANFQRVADAQ
B20: usp_38_diff_out_17_125_214 (protein)
chain: DFEELVKKIEELLAEAEKLVKEAKKLLEEGAPPAEVRAALDKARDALGALAKALRELRRTSKDKAQAAKVIKEANEKADKLIDELTKLETEVFLREADAA
B21: usp_38_diff_out_17_125_218 (protein)
chain: SDEELKKEIERLLEEAERLLEEAEKALEEGAPFEEIRKLLDEAADALGQAAVKLRELREKSEDPAQAAKFIKEATERANELIDRYTELATRAFLREAEAA
B22: usp_38_diff_out_17_125_219 (protein)
chain: SDADLEAEAKALLAEAKALLKEAEKLLKEGAPFEEIRKKLDAAADKLGQLAVTLQQLRDKSKDKAQAAKFIKEMTAEANKLIDEYTKLATEAFLREAEEA
B23: usp_38_diff_out_16_25_194 (protein)
chain: EVEALLKAHDEIGWAAGKLLEAKESKDPEEQKKLLEEALKHLEKALKILKEELKIDEETLKKIEELIKKAKKLLKEGAPFEEVIKTLEEAIDLAVDALNK
B24: usp_38_diff_out_16_25_202 (protein)
chain: EVEALLRAHDELGEAAGYILRARESEDEEERKKLLREALESLEKALDIMKKELKIPEEVAKKIQELIDEAKEKLEAGAPFEEVIKLLEEAIDLAAEALAA
B25: usp_38_diff_out_16_25_191 (protein)
chain: SVEALLRAHDKLGEAAGYILQAKEKKDSEEARKLLEKAVKALEEALKILVEELKIDPKDAEEIEKLIKEAKKLLKEGAPVEEVIKVLEKAVDAAAKALAK
B26: usp_38_diff_out_16_25_193 (protein)
chain: NVEALLRAHDALGRAAGYVVRARELGESPEARELLREAIRALREALRILREELRIPEEVARRIEEAIERAERLLEAGEPVEEVIEALEEAIDLAAAALAA
B27: usp_38_diff_out_16_13_187 (protein)
chain: SELEKLLKKLEELTKKAEEKKKELEKLIKEGAPKEEIREKLEELRELLIEAAGTILEIRNLMVEKANEEQRKKAREKLKEAEEKLNEAINLYVEKELELA
B28: usp_38_diff_out_17_125_213 (protein)
chain: AEAALIAEIEALLAEATAKVKEAEALLKAGAPTEEVLKALDAARDALGALAVALERLRRESADRAQAAAVIKAATAEADKLIDRLTELETEAFLRQAEEA
B29: usp_38_diff_out_17_125_215 (protein)
chain: SDEELKKEIEKKLKEAEELLKEAEKALEAGAPAEEVEKLLDAAADALGQLAVLLRELREKSKDKAQAAKFIKKATEEANKLIDRYTELAERNFLRVAEEQ
B30: usp_38_diff_out_16_37_208 (protein)
chain: AEAKLAEFAAFMERAIEEARRLAEEARRLAEEGAPVEEIERLLEELRRLLDEVVERTTEVLEEVPEHADEILALYDRAATEIAEAGQEIREELRRRREEE
B31: usp_38_diff_out_16_37_211 (protein)
chain: MEEEIEKARKEMEEHLEKALELAERALKLVEEGASEAEIEKAMQEATDALLKAGRAAAELIHLDPSLEDEVVARYDEVATRVAALLREVQEALRARRAAE
B32: usp_38_diff_out_16_25_196 (protein)
chain: EVEALLRAHDEIGRAAGLVLRAREEEDPERQRELLREALEHLRRALEILREELRVDEETARELEELIERAERLLEEGAPAEEVIAVIEEAIDLAVDALAE

Molecular target: T1, USP38, Q8NB14
Experiment: median log2 fold change of GCK-ALFA target abundance (FLAG IP / Myc IP barcode read proportion) (log2 ratio); each designed protein is fused to an ALFA-tag nanobody in HEK293 cells to bring the named protein to FLAG-tagged glucokinase (GCK); Myc marks an untargeted standard; higher = target protein stabilised (more abundant)
Conditions: target protein: 3xFLAG-MCP-GCK-ALFA reporter; HEK293 landing pad (RPLP)
Procedure, shortened: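 Binders fused to an ALFA nanobody were recombined as a library into HEK293 landing-pad cells, which were induced with 2 μg mL^−1 doxycycline and then transfected to express a FLAG-tagged target and a Myc-tagged standard. After 48 h, circular RNA barcodes recovered by anti-FLAG and anti-Myc immunoprecipitation of lysates were reverse transcribed, amplified and sequenced. Each binder's target abundance is the median log2 ratio of FLAG to Myc barcode read proportions, from barcodes present at ≥10^−7 in both replicates, binders carrying ≥3 barcodes per replicate, a 10^−6 pseudocount and pooled replicates.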

Row | Binder | median log2 fold change
1 | B1 | 0.0801
2 | B2 | 0.324
3 | B3 | -0.535
4 | B4 | 0.00197
5 | B5 | 0.371
6 | B6 | 0.457
7 | B7 | -1.04
8 | B8 | -0.344
9 | B9 | -0.436
10 | B10 | -0.0349
11 | B11 | -0.522
12 | B12 | 0.107
13 | B13 | 0.0185
14 | B14 | 0.237
15 | B15 | 0.179
16 | B16 | -0.0578

Row | Binder | median log2 fold change
17 | B17 | 0.188
18 | B18 | 0.243
19 | B19 | -0.484
20 | B20 | -0.149
21 | B21 | 0.0443
22 | B22 | -0.0439
23 | B23 | 0.00535
24 | B24 | 0.316
25 | B25 | 0.0845
26 | B26 | 0.174
27 | B27 | -0.622
28 | B28 | 0.41
29 | B29 | -0.432
30 | B30 | -0.00395
31 | B31 | 0.0682
32 | B32 | 0.215
